Bioassay records: PubChem BioAssay, National Center for Advancing Translational Sciences (NCATS)
NPR1 antag: blocks ANP-stimulated signaling of human Npr1 receptor. P16066. hit rate 1.6% among 76,000. Potency, µM (doses to about 46.3 µM), usual class: inhibitors. HEK293 hNpr1 GloSensor cGMP, ANP-stimulated luminescence. AID 1347048; calls by dose curve; also: nearly all actives have a fitted effect of over 60% in size
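HEK293 cells stably expressing human Npr1 and cGMP GloSensor pGS-40F, loaded 2 h with 2% GloSensor reagent, given compound 30 min at room temperature. Luminescence read before and 20 min after 0.1 nM hNppA.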
HEK293 tox: cytotoxic compounds in HEK 293 cells | HEK 293 viability, ATP luminescence (CellTiter-Glo), 48-72 h | Potency, µM (top dose mostly 115 µM), hits mostly inhibitors | hit rate 6.6% among 94,000; also: nearly all actives have a fitted effect of over 60% in size
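Cells seeded first (HEK 293, 250 cells/well), then compound added by pintool. Incubation ran 48 or 72 hr at 37 degree Celsius. CellTiter-Glo was added and luminescence imaged after 10 min at room temperature.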
3T3 cytotox: NIH 3T3 cell cytotoxicity | NIH 3T3 viability, CellTiter-Glo ATP luminescence, 48-72 h | Potency, µM (highest dose often 96.7 µM), most hits filed as inhibitors | hit rate 4.3% among 94,000; also: nearly all actives have a fitted effect of over 55% in size
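First NIH 3T3 cells are plated at 400 cells/well; next compound is pinned in; then plates incubate 48 or 72 hr at 37 °C; finally CellTiter-Glo is added and luminescence read after 10 min.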
FLuc inh: blocks purified firefly luciferase enzyme activity. hit rate 2.5% among 76,000. P08659. purified P. pyralis luciferase, luminescence, biochemical. Potency, µM (titrated, usually from 115 µM), usual class: inhibitors; also: nearly all actives have a fitted effect of over 65% in size
Target sequence (P08659 whole entry, looked up): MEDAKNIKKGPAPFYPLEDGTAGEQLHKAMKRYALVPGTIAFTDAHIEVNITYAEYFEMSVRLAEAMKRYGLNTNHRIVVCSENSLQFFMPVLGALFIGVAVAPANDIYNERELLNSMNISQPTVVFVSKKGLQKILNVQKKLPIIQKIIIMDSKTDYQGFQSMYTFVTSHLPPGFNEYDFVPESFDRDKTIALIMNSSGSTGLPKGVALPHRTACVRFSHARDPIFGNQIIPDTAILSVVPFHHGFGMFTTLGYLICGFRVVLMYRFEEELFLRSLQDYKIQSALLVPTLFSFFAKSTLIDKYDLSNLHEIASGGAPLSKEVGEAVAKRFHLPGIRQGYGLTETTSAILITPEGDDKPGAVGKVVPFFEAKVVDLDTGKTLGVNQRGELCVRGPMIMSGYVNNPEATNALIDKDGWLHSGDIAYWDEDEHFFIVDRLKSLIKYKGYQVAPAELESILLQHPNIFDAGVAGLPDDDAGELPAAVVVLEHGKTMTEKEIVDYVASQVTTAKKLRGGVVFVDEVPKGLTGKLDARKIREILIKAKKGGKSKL
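Cell-free enzyme assay, 10nM P. pyralis luciferase, luciferin and ATP each at 10uM. Inhibition profiled over a 6-point titration, read as luminescence.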
NPR1 antag cnf: confirmation of human Npr1 natriuretic peptide receptor antagonists; shares compounds with NPR1 antag; Potency, µM (highest dose often 57.6 µM), actives largely listed as inhibitors; hit rate 76% among 1,400; HEK293 hNpr1 cGMP GloSensor luminescence, ANP-stimulated; calls by dose curve; also: nearly all actives have a fitted effect of over 70% in size
NPR2 antag: hNpr2 antagonism, selectivity versus Npr1 | shares compounds with NPR1 antag | HEK293 hNpr2 GloSensor cGMP luminescence, CNP-stimulated | Potency, µM (top dose mostly 57.6 µM), hits mostly inhibitors | hit rate 67% among 1,400 | AID 1347046; calls by dose curve; also: nearly all actives have a fitted effect of over 70% in size
FLuc inh counter: inhibits firefly luciferase, false Npr1 antagonist flag; hit rate 0.7% among 1,400; shares compounds with NPR1 antag; Potency, µM (titrated, usually from 57.6 µM), actives largely listed as inhibitors; purified FLuc enzyme, luminescence, Km substrate; also: series mostly up to about 58 µM
GloSensor cGMP: control cell line activity, Npr1 antagonist counter-screen; shares compounds with NPR1 antag; Potency, µM (doses to about 57.6 µM), usual class: inhibitors; hit rate 69% among 1,400; HEK293 GloSensor cGMP, SNP-stimulated, luminescence; calls by dose curve; also: nearly all actives have a fitted effect of over 70% in size
Large screens that a line does not name were inactive (follow-up assays come after a bar, where shown). The list is not random: actives were taken first. Their share in the collection is about 11%. Unless noted, calls follow the shape of the dose curve; as a rule, active = well fitted curve in the direction sought with a large enough effect; inconclusive = small, poorly fitted or top-dose-only effect, or another doubt; inactive = no such curve, though single readings can be large; an effect the other way counts as inactive or inconclusive.

CC1=NS(=O)(=O)N(C)C=C1C(=O)OCc1noc(-c2ccccc2C)n1	NPR1 antag 10µM, HEK293 tox inconclusive, 3T3 cytotox inconclusive | NPR1 antag cnf 11µM | NPR2 antag 17µM | FLuc inh counter inactive | GloSensor cGMP 11µM
Cn1c(CN2CCOC[C@H]2c2ncc(-c3ccc(Cl)cc3)[nH]2)nc2ccccc21	NPR1 antag 20µM, HEK293 tox 79µM, 3T3 cytotox inconclusive | NPR1 antag cnf 31µM | NPR2 antag 28µM | FLuc inh counter inactive | GloSensor cGMP inconclusive
O=C(c1ccccc1)N1CCc2sc(C(=O)N3CCN(c4ccccc4)CC3)cc2C1	NPR1 antag 10µM, HEK293 tox inconclusive, 3T3 cytotox inconclusive | NPR1 antag cnf 22µM | NPR2 antag 27µM | FLuc inh counter inactive | GloSensor cGMP 22µM
CCOc1ccc(C(=O)N2CCCN(c3cc(-c4ccc(Cl)cc4)[nH]n3)CC2)cc1	NPR1 antag inconclusive, HEK293 tox 40µM, 3T3 cytotox inconclusive | NPR1 antag cnf 19µM | NPR2 antag 22µM | FLuc inh counter inactive | GloSensor cGMP 17µM
COCCN1CCC2(CCC1=O)CCN(C(=O)Nc1cc(OC)ccc1OC)CC2	none (no result: NPR1 antag, FLuc inh)
Cn1ncc2c(C(=O)N3CCN(c4ncccn4)CC3)cc(-c3ccccc3)nc21	HEK293 tox inconclusive (no result: NPR1 antag, FLuc inh)
O=C(c1cc(F)ccc1Cl)N1CCC(Cc2nc(-c3ccccc3)no2)CC1	NPR1 antag 11µM, HEK293 tox 50µM, 3T3 cytotox inconclusive | NPR1 antag cnf 14µM | NPR2 antag 15µM | FLuc inh counter inactive | GloSensor cGMP 12µM
Cn1ccc2c(C(=O)NCc3cccnc3)nc(Nc3ccccc3)cc21	NPR1 antag inconclusive, HEK293 tox 63µM, 3T3 cytotox inconclusive | NPR1 antag cnf 35µM | NPR2 antag 35µM | FLuc inh counter inactive | GloSensor cGMP 31µM
COc1ccccc1-n1c(=O)c(C(=O)N2CCN(C(=O)c3ccc(F)cc3)CC2)nc2cccnc21	none (no result: NPR1 antag, FLuc inh)
CC1CCN(CC2CCCCCN2C(=O)c2ccnn2C)CC1 (stereo not given)	none (no result: NPR1 antag, FLuc inh)
O=C(c1ccn[nH]1)N1CC(c2ncc3c(-c4cccc(C(F)(F)F)c4)nccn23)C1	HEK293 tox inconclusive, 3T3 cytotox inconclusive
Cc1cc(NC(=O)C(C)(C)Oc2nn(CCOc3ccccc3)c3ccccc23)n(C)n1	NPR1 antag 25µM, HEK293 tox inconclusive, 3T3 cytotox inconclusive | NPR1 antag cnf 35µM | NPR2 antag 35µM | FLuc inh counter inactive | GloSensor cGMP 31µM
CCn1cc(CNC(=O)c2ccc(OC3CCN(S(=O)(=O)N(C)C)CC3)cc2)cn1	NPR1 antag 13µM, HEK293 tox inconclusive | NPR1 antag cnf 19µM | NPR2 antag 19µM | FLuc inh counter inactive | GloSensor cGMP 11µM
N#Cc1ccc(CN2CCC(c3nc4ccncc4[nH]3)C2)cc1 (stereo not given)	HEK293 tox inconclusive, 3T3 cytotox inconclusive
Cc1cc(C)cc(NC(=O)N2CCCC(c3noc(COc4ccccc4)n3)C2)c1 (stereo not given)	HEK293 tox inconclusive, 3T3 cytotox inconclusive, FLuc inh inconclusive
COCCNC(=O)Cc1c[nH]c2ncc(-c3ccccc3C)cc12	HEK293 tox inconclusive, 3T3 cytotox inconclusive
COc1ccc(C2Cn3nnc(C(=O)N4CCN(C(=O)Cc5ccc(Cl)cc5)CC4)c3CO2)cc1 (stereo not given)	NPR1 antag inconclusive | NPR1 antag cnf 19.3µM | NPR2 antag inconclusive | FLuc inh counter inactive | GloSensor cGMP 21.7µM
Cc1ccc(CCN2CCCC3(Cc4ccccc4CN([S+](C)(=O)[O-])C3)C2)cc1 (stereo not given)	HEK293 tox inconclusive (no result: NPR1 antag, FLuc inh)
